ATG4B inh: blocks human ATG4B protease cleavage of LC3 substrate. Q9Y4P1. ATG4B cleavage of LC3-PLA2, NBD-HPC fluorescence, 1 h. inhibition, % at 8.33 µM. 340,000 compounds, 0.51% hits
Target sequence (Q9Y4P1 whole entry, looked up): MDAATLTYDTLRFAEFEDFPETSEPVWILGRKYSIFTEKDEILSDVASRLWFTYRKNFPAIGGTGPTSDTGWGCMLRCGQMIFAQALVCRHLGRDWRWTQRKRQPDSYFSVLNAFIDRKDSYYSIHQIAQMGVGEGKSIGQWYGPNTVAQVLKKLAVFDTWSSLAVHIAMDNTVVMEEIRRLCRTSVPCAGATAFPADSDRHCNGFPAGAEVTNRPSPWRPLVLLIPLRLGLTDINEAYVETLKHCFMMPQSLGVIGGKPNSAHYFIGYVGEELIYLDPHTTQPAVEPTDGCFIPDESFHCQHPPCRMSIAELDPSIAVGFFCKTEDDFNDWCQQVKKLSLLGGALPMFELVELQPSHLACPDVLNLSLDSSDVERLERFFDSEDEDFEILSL
CendR NRP1 mod: modulators of CendR peptide binding to human neuropilin-1. O14786. FAM-RPARPAR peptide binding to NRP-1, fluorescence polarization. inhibition, % at 25 µM. 360,000 compounds, 0.85% hits;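 active = inhibition or corrected inhibition above about 18%, plus a signal ratio from 0.5 to 1.5, limit read from the data, passing the limit was not always enough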
PKA-R2B act: PKA-R2B complex activation; P22694+P31323; PKA-R2B holoenzyme dissociation, Cy5-IP20 fluorescence polarization; R2B truncated from residue 108, S112A mutant; 0% DMSO only, 100% 113 µM cGMP; activation, % at 11.4 µM; 340,000 compounds, 0.079% hits;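 active = activation above a cutoff set at the mean over all compounds plus 3 SD, cut at about 18% in these data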;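 note: higher means more holoenzyme dissociation and a rise in polarization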
VLA-4 inh: inhibition in a human VLA-4 binding assay; P13612; VLA-4 expressing cells, ligand binding flow cytometry; inhibition, % (about 7 µM as worked out from the volumes in the protocol); 330,000 compounds, 0.2% hits; in the data active = inhibition above about 50%
PKA-R1A act: activators of PKA-R1A complex | P00514+P68181 | 340,000 compounds, 0.083% hits | activation, % at 11.4 µM | PKA-R1A dissociation, Cy5-IP20 fluorescence polarization; scaled: DMSO 0%, 113 µM cGMP 100%;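 active = percent activation above the mean of all tested compounds plus 3 SD, cut at about 19% in these data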;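 note: higher means more PKAc released from R1A so a rise in polarization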
VLA-4 mod pick: human VLA-4 allosteric modulation in cherry picked compounds. 1,300 compounds, 2% hits. AID 2813. inhibition, % at 6.7 µM. shares compounds with VLA-4 inh. U937 cells, HUTS-21 LIBS mAb binding, flow cytometry; LDV ligand present at threefold Kd;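 note: 0% = ligand without compound and 100% = no ligand background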
* hit, by the source's call. A selection: hits, their analogues and other compounds. The true share with any hit is near 1.6%. Cut-off read from the data, not from the text of the source, unless noted: active = inhibition above about 40%; inactive = the rest.

Screening O=C(c1ccc2c(c1)OCO2)N1CCN(CCN2C(=O)c3cccc4cccc(c34)C2=O)CC1 returned ATG4B inh -10.5, CendR NRP1 mod -13.5, PKA-R2B act -7.0 and PKA-R1A act -8.9.
`CCCCC[C@@H]1C=C(C(=O)O)[C@H](c2ccc(Cl)cc2)N1S(=O)(=O)c1ccc(C)cc1` gave ATG4B inh 11.3, CendR NRP1 mod -4.7, PKA-R2B act 8.8, VLA-4 inh 16.5, PKA-R1A act 9.5 and VLA-4 mod pick 1.3.
Screening CCN(CC(=O)Nc1ccc(NC(C)=O)cc1)C(=O)/C=C/c1c(C)nn(-c2ccc(F)cc2)c1C returned ATG4B inh -3.3, CendR NRP1 mod 7.6, PKA-R2B act 1.6, VLA-4 inh 2.4 and PKA-R1A act 0.8.
Cc1cc(C)nc(-n2ncc3c2CC(C)CC3=O)n1 (stereo not drawn) was read as ATG4B inh 9.5, CendR NRP1 mod 6.9, VLA-4 inh -7.9 and VLA-4 mod pick 11.0.
`Cc1cccc2c(CCNC(=O)c3ccc([N+](=O)[O-])cc3)c[nH]c12` gave ATG4B inh 0.3, CendR NRP1 mod 5.9, PKA-R2B act 3.5, VLA-4 inh 68.1*, PKA-R1A act 3.6 and VLA-4 mod pick 17.6.
`CCCCC1=CC2=CC(=O)C(C)(OC(=O)CC)C(=O)C2=CN1CC(C)C` (stereo not drawn) gave ATG4B inh -9.8, CendR NRP1 mod 4.0, PKA-R2B act 2.4, VLA-4 inh 22.0 and PKA-R1A act -5.8.
Screening NC1=NC(=Nc2cccc(S(N)(=O)=O)c2)c2ccccc21 returned ATG4B inh -8.4, CendR NRP1 mod -0.2, PKA-R2B act 7.7, VLA-4 inh 23.0 and PKA-R1A act -2.5.
`COc1ccc(C2CC(=O)Oc3cc(C)c(Cl)cc32)cc1` (stereo not drawn) gave ATG4B inh 4.4, CendR NRP1 mod -8.0, PKA-R2B act 2.3 and PKA-R1A act -7.1.
`C=CCNC(=O)c1ccccc1NC(=O)COc1ccccc1` gave ATG4B inh -2.3, CendR NRP1 mod 0.5, PKA-R2B act -7.0, VLA-4 inh 54.5*, PKA-R1A act 3.9 and VLA-4 mod pick 11.8.
Screening Cc1ccc(NS(=O)(=O)c2ccc3c(c2)CC(=O)N3)cc1F returned ATG4B inh -5.6, CendR NRP1 mod 21.4, PKA-R2B act 2.3, VLA-4 inh 40.6, PKA-R1A act -7.1 and VLA-4 mod pick 3.1.
CC1CCC(NC(=O)N(CCCl)N=O)CC1 (stereo not drawn) was read as ATG4B inh -2.6, CendR NRP1 mod 8.9, PKA-R2B act -0.9, VLA-4 inh 64.7*, PKA-R1A act 4.9 and VLA-4 mod pick -0.2.
For COc1ccc(CC(=O)OCC(=O)c2ccc(OC)cc2)cc1 the results were ATG4B inh 8.9, CendR NRP1 mod 13.9, PKA-R2B act 5.0, VLA-4 inh -3.7 and PKA-R1A act -0.7.
`O=C(Nc1ccccc1)OCc1cncs1` gave ATG4B inh 8.0, CendR NRP1 mod -4.3, PKA-R2B act 8.6, VLA-4 inh 7.3, PKA-R1A act -8.0 and VLA-4 mod pick 5.7.
`Cc1ccc(S(=O)(=O)N2[C@@H](c3ccccc3)C(C(=O)O)=CC[C@H]2c2cccc(C)c2)cc1` gave ATG4B inh -0.7, CendR NRP1 mod -12.9, PKA-R2B act -4.6, VLA-4 inh 19.9 and PKA-R1A act -1.2.
For COC(=O)[C@@H]1[C@@H](C#N)C2(c3ccccc3-c3ccccc32)N(c2ccc(Cl)cc2)N1C#N the results were ATG4B inh 0.5, CendR NRP1 mod -3.5, PKA-R2B act -13.6, VLA-4 inh 57.8*, PKA-R1A act -6.7 and VLA-4 mod pick 39.0.
CC(=O)[C@@]1(O)CC[C@H]2[C@@H]3CCC4=CC(=O)CC[C@]4(C)[C@H]3[C@@H](O)C[C@@]21C was read as ATG4B inh -3.7, CendR NRP1 mod -8.6, PKA-R2B act 12.9, VLA-4 inh 53.0*, PKA-R1A act -11.5 and VLA-4 mod pick 2.7.
For N#Cc1ccccc1Cn1cc(/C=C/[N+](=O)[O-])c2ccccc21 the results were ATG4B inh 10.9, CendR NRP1 mod -9.4, PKA-R2B act 2.6, VLA-4 inh 42.2, PKA-R1A act -3.0 and VLA-4 mod pick 30.7.

Screens as filed in PubChem.
